In PubChem BioAssay AID504834 (National Center for Advancing Translational Sciences (NCATS), 2011):
Several values for one entry are separate records, joined by “and”; a condition that tells them apart may be missing. Equal entries are not always repeated. Hit rate of the full screen: of about 320,000 compounds, about 22,000 (6.9%) were called active. Roughly 27% stayed inconclusive and do not appear here. Many of the other results were omitted from the sample, so actives are more common in it than they were. Values without a mark were called inactive. Calls come from the whole dose curve; as a rule, active = well fitted inhibition curve with a large enough effect; inconclusive = small, poorly fitted or top-dose-only effect, or another doubt; inactive = no such curve, though single readings can be large or run the other way.

assay: Primary qHTS for delayed death inhibitors of the malarial parasite plastid, 96 hour incubation; conditions: P. falciparum luciferase reporter growth; series mostly up to 28.7 µM; activity change, negative = inhibition: at the top concentration
Procedure, shortened: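 Infected RBCs, 2% Hct / 0.05% parasitemia final; luciferase-reporter P. falciparum; cpd 96 h, 37 C, 5% CO2; luciferase detection reagent; luminescence.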
% is set by controls: 0 for no effect and ±100 for the full control effect; potency is the fitted concentration of half-maximal effect.

SMILES | activity change, negative = inhibition [%] | Potency
CC(=O)c1cccc(NC(=O)c2cc(C)nn2-c2ccccc2)c1 | 34.6 | 
CN(C)c1ccc(C2N(C)C(=O)c3ccccc3N2C)cc1 (stereo unspecified) | 0 | 
CCN(CC)C(=O)c1nc[nH]c1C(=O)N(C)Cc1ccccc1 | 0 | 
O=C(Nc1cccnc1)c1cc([N+](=O)[O-])ccc1Cl | -2.06 | 
COc1ccc(-n2nc(C(=O)NCC(=O)N3CCCCCC3)c3ccccc3c2=O)cc1Cl |  | 2.33 µM (active)
Oc1c(Cl)cc(Cl)c(Cl)c1Cc1c(O)c(Cl)cc(Cl)c1Cl |  | 12 µM (active) and 9.28 µM (active)
Cn1c(=O)c2c(nc(N3CCCCCC3)n2CC(=O)c2ccc(Br)cc2)n(C)c1=O | 23.4 | 
O=C(Nc1ccc(-n2cccn2)cc1)C1CCN(Cc2ccsc2)CC1 | 31.9 | 
COc1ccc(C(=O)NC2CC(C)(C)Cc3c2cnn3-c2ccccc2C)o1 (stereo unspecified) | 9.64 | 
O=C(O)C1=C[C@H](c2cccs2)C[C@H](OCCCCO)O1 | 40.2 | 
CC1CCN(CC(=O)Nc2nccs2)CC1 | 0 | 
O=C(OCC(=O)N1CCOCC1)c1ccc(N2CCOCC2)c([N+](=O)[O-])c1 | 0.0667 | 
COC(=O)c1c(-c2ccc(C)cc2)csc1N |  | 13.1 µM (active)
Cc1cc(NS(=O)(=O)c2ccc(NC(=O)c3cccnc3)cc2)nc(C)n1 | 20.1 | 
COc1ccc(NC(=O)CCN2CCCC2)c(OC)c1 | -23.8 | 
CCn1cc(C(=O)NCCO)c(=O)c2cc(F)c(N3CCN(C)CC3)cc21 | 13.3 | 
NS(=O)(=O)c1ccc2nc(NC(=O)C3=COCCO3)sc2c1 | 6.79 | 
CCOc1ccc(NC(=S)N2CCCCCC2)cc1 | -20 | 
O=C(Nn1cnnc1)c1cc(Cl)ccc1Cl | 2.88 | 
Cc1nc2ccccc2nc1N/N=C/c1ccc(O)cc1O |  | 2.94 µM (active)
Cc1ccc(CN2CCN(c3ncccn3)CC2)c(C)c1 | 0 | 
Cn1c(-c2ccc(F)cc2)cc2onc(-c3ccccc3Cl)c2c1=O | 69.3 | 

SMILES | activity change, negative = inhibition [%] | Potency
CCOc1ccc(NS(=O)(=O)c2ccc(C(=O)NCC(c3ccccc3OC)N3CCCC3)cc2)cc1 (stereo unspecified) |  | 14.7 µM (active)
COc1ccccc1Oc1nc(-c2cccnc2)nc2ccccc12 | -24.1 | 
CC(C)(C)OC(=O)N/N=C/c1cn(-c2ccccc2)nc1-c1cccnc1 |  | 2.33 µM (active)
Cc1ccc(NS(=O)(=O)c2ccc3c(c2)NC(=O)CO3)cc1 | 42.8 | 
C=CCOc1ccc(/C=C/C(=O)OC(C)C(=O)Nc2ccc(NC(C)=O)cc2)cc1 (stereo unspecified) | 32.7 | 
COc1cccc(CNS(=O)(=O)c2cc3c(cc2C)n(C)c(=O)c(=O)n3C)c1 | 16.5 | 
Cc1cc(=O)[nH]c(N/N=C/c2ccc3c(c2)OCCO3)n1 | 78.7 | 
Cc1ccccc1OCC(=O)Nc1ccc2c(c1)ncn2C | -3.77 | 
Oc1ccccc1-c1cc(-c2ccc(Cl)cc2)n[nH]1 | -48.6 | 
COc1ccc(OC)c(CN2CCN(C(=O)CNC(=O)c3cc(C)cc(C)c3)CC2)c1 | 48.5 | 
CCN(CC(=O)NCc1ccc(Cl)cc1)C(=O)CSc1ccccc1 | -0.0811 | 
O=C(Nc1cccc([N+](=O)[O-])c1)Nn1cnnc1 | -1.29 | 
O=C(COc1cccc2c1CCNC2=O)NC1CCCCC1 | -3.31 | 
Cc1c(C(C)CCCO)oc(=O)c2c1Oc1c(C)c(C(C)C[C@@H](C)O)oc(=O)c1C2 (stereo partly specified) | -32.3 | 
O=S(=O)(c1cnccc1N1CCN(/N=C/c2ccc(Br)cc2)CC1)N1CCCCC1 | 123 | 
CC(Cc1cccs1)NC(=O)c1cccc(Cl)c1 (stereo unspecified) | 43.8 | 
CC1CCN(C(=O)/C(=C\c2ccccc2F)NC(=O)c2ccccc2)CC1 | 27.9 | 
COc1ccc(CNC(=O)CN(C(=O)c2csnn2)c2cnc3ccccc3c2)cc1 | -6.61 | 
Cc1cccc(C)c1NC(=O)CSc1ccc([N+](=O)[O-])cn1 | -13.6 | 
COc1ccccc1N1CCN(C(=O)c2ccc(NC3=NC4CS(=O)(=O)CC4S3)cc2)CC1 (stereo unspecified) |  | 10.4 µM (active)
CCOc1ccc(S(=O)(=O)N2CCC(C(=O)NCc3ccccn3)CC2)cc1Cl | -3.21 | 
COc1cc(/C=N/N2CCN(c3ccccc3)CC2)ccc1OC(C)=O | 2.01 | 

SMILES | activity change, negative = inhibition [%] | Potency
CN(CC(=O)Nc1ccc(F)cc1)C(=O)c1ccc(-c2ccc(Cl)cc2)o1 |  | 2.33 µM (active)
O=C(NC1CCCC1)C(=O)c1c[nH]c2ccccc12 | 4.04 | 
Cn1ccc(NC(=O)Nc2ccc(Cl)cc2)n1 | 61.5 | 
CCOC(=O)C1C(c2ccc(Cl)cc2)NC(=S)NC1(O)C(F)(F)F (stereo unspecified) | 7.76 | 
O=C(CCS(=O)(=O)Cc1ccccc1)Nc1ccc2c(c1)OCCO2 |  | 2.94 µM (active)
NC(=O)COC(=O)c1ccc2c(c1)C(=O)N(Cc1ccco1)C2=O | 18.5 | 
Cc1noc(NS(=O)(=O)c2ccc(NC(=O)C34CCC(CC3)C4)cc2)c1C | -16.6 | 
O=c1c2cc(Br)ccc2nc(-c2cccc(Cl)c2)n1O | 23.5 | 
O=C(O/N=C(/c1ccccc1)c1ccncc1)c1ccccc1[N+](=O)[O-] | 8.43 | 
Cc1ccc(C)c(NS(=O)(=O)c2c(C)[nH]c(C)c2C(=O)N2CCCCC2)c1 | 29.7 | 
CCc1ccc(OCC2c3cc(OC)c(OC)cc3CCN2C(C)=O)cc1 (stereo unspecified) | 3.03 | 
Cn1c(=O)[nH]c(=O)c2c1nc(CN1CCN(c3ccccc3F)CC1)n2CCc1ccccc1 | -25.9 | 
O=C(COC(=O)c1ccc(Cl)nc1)NCc1cccs1 |  | 2.33 µM (active)
CCCc1ccc(OCCNC(=O)c2ccccc2Br)cc1 | -8.4 | 
CCCCNC(=O)CCn1c(=S)[nH]c2cc3c(cc2c1=O)OCO3 | 139 | 
COc1ccc(-c2nn3c(-c4ccccc4)nnc3s2)cc1OC | 96.6 | 
COc1ccc(/C=C/C(=O)N2CCCC2)cc1OC | 0 | 
CCOc1ccccc1NC(=O)COc1ccc(S(=O)(=O)N2CCCC2)cc1 |  | 8.28 µM (active)
COc1ccc(N2CCN(CCNC(=O)Nc3cc(Cl)ccc3Cl)CC2)cc1 |  | 5.22 µM (active)
O=C1CCC(=O)N(c2ccccc2)N1 | 11.7 | 
O=c1[nH]n(-c2cccc(Cl)c2)c2ncccc12 | 40.9 | 
COc1ccc(CNc2cc(C)cc(C)c2)cc1OC | 333 | 

SMILES | activity change, negative = inhibition [%] | Potency
O=C(c1n[nH]c2c1CCC2)N1CCCC(Nc2cccc(F)c2)C1 (stereo unspecified) | 46.1 | 
Cc1ccc(C(=O)NCCN2CCOCC2)cc1C |  | 7.38 µM (active)
Cc1nc2ccc(S(=O)(=O)NCC(=O)NCCN3CCCCC3C)cc2s1 (stereo unspecified) | -2.45 | 
CCN1CCN(C(c2cccnc2)c2cc(Cl)c3cccnc3c2O)CC1 (stereo unspecified) |  | 10.4 µM (active)
COc1ccc(NC(=O)CCNC(=O)Cn2cnc3sc4c(c3c2=O)CCCC4)cc1OC | 14.1 | 
Cc1ccc(CC2C(=O)N(c3ccc(F)cc3)C(=O)C2C)cc1 (stereo unspecified) | 87.4 | 
CCOC(=O)N1CCN(Cc2nc3c(c(=O)n(C)c(=O)n3C)n2Cc2ccccc2)CC1 |  | 13.1 µM (active)
CCOC(=O)c1cccc(NC(=O)CN2C(=O)C3CC=CCC3C2=O)c1 (stereo unspecified) | -20.6 | 
COc1ccc(F)c(-c2nc(CN3CCC(c4ccccc4)CC3)c(C)o2)c1 | -24.4 | 
CC1CCCC(NC(=O)c2cc(-c3ccncc3)nc3ccccc23)C1C (stereo unspecified) | -15.3 | 
O=C(NCc1ccccc1)c1onc(CSc2nc3ccccc3[nH]2)c1C(=O)NCc1ccccc1 |  | 1.85 µM (active)
Cc1cc(NC(=O)c2ccco2)c(=O)n(Cc2c(F)cccc2Cl)c1 | -11.1 | 
COc1ccc(-n2ncc3c2CC(C)(C)CC3NC(=O)CCc2c(C)noc2C)cc1 (stereo unspecified) | -29.9 | 
CC(C)(C)n1nnnc1C(c1ccccc1F)N1CCN(C(=O)c2ccco2)CC1 (stereo unspecified) | -20.3 | 
CN1CCC[C@@H]1CCO[C@](C)(c1ccccc1)c1ccc(Cl)cc1 |  | 15.1 µM (active)
CC(Oc1ccccc1)C(=O)Nc1c2c(nn1-c1ccccc1)CS(=O)C2 (stereo unspecified) | -11.3 | 
COc1ccc(/C=C/c2nnc(NC(=O)C(C)C)s2)cc1 | -4.99 | 
CCC(C(=O)NC1CCCCC1)N(C(=O)c1snc(C(N)=O)c1N)c1ccc(OC)cc1OC (stereo unspecified) | 5.62 | 
Cc1cc(C)c(S(=O)(=O)NCC2CCC(C(=O)NCc3ccc4c(c3)OCO4)CC2)c(C)c1 (stereo unspecified) | -66.7 | 
O=P(O)(CN1CCCCCC1)C1Cc2ccccc2C1 | -49.8 | 
C=CCSc1nnc(NC(=O)c2ccc(NC(C)=O)cc2)s1 | 14 | 
COc1ccc(/C=N/Nc2cc(N3CCOCC3)nc(C)n2)c(OC)c1 | -10.6 | 

SMILES | activity change, negative = inhibition [%] | Potency
COc1ccccc1-n1c(SCC(=O)O)nc2sc3c(c2c1=O)CCC3 | -1.23 | 
COC(=O)c1ccccc1NC(=O)CSc1ccccn1 |  | 2.94 µM (active)
Cc1ccc(O)c(NC(=O)c2cc(-c3ccco3)on2)c1 | 37.5 | 
Cc1ccccc1NC(=O)c1cc(S(=O)(=O)Nc2cccc(C(=O)O)c2)ccc1Cl | 0 | 
O=C(NCCCN1CCCC1=O)c1cccc(S(=O)(=O)NCc2ccccc2)c1 | 0.384 | 
COc1cccc2c1OCC1COc3c(c(=O)n(C)c(=O)n3C)C21 (stereo unspecified) | -2.79 | 
Cc1cccc(NC(=S)NCCc2ccc(Cl)cc2)c1C | 0 | 
Cc1nc2ccccc2c(=O)n1-c1ccc(Cl)cc1Cl | -13.5 | 
Cn1nccc1C(=O)N1CCCC(C(=O)c2ccc(Oc3ccccc3)cc2)C1 (stereo unspecified) |  | 2.94 µM (active)
CC1(C)NC(=O)N(CC(=O)N2CCN(S(=O)(=O)c3ccccc3F)CC2)C1=O | -1.59 | 
CCOC(=O)N1CCN(c2c(NCCN3CCN(c4ccccc4F)CC3)c(=O)c2=O)CC1 | -26 | 
N[C@@H](Cc1ccccc1)C(=O)N1CCOCC1 | 79.6 | 
COc1cc(NC(=O)C2CCN(c3cnccn3)CC2)cc(OC)c1 |  | 2.62 µM (active)
CNCC(O)CN1CCN(c2ccccc2OC)CC1 (stereo unspecified) | 23.6 | 
COc1ccc(CCNC(=O)C(=O)NCC2OCCN2S(=O)(=O)c2ccc(F)cc2)cc1OC (stereo unspecified) | -24.7 | 
COc1cc(NS(=O)(=O)c2ccc(NC(=O)c3ccc([N+](=O)[O-])cc3)cc2)ncn1 | -1.66 | 
COc1ccc(NC(=O)CCC(=O)Nc2cc(OC)c(NC(=O)c3ccco3)cc2OC)c(OC)c1 | 2.14 | 
Cc1cc(C)c(S(=O)(=O)Nc2c(C)n(C)n(-c3ccccc3)c2=O)cc1[N+](=O)[O-] | -2.69 | 
